Molecules are shown by their SMILES. The campaign covered roughly 340,000 compounds. About 1,400 (0.41%) were called active. A call without a number means that no potency is given here. Inconclusive results (about 4%) are left out. The sample holds actives, similar compounds and a random draw of the others, so the mix is not that of the screen. Calls follow the shape of the full dose curve; cell line not stated here.

The text below walks through data of PubChem BioAssay AID624288 (National Center for Advancing Translational Sciences (NCATS), 2012).
Potency is read from the fitted curve at half-maximal effect.

The assay in a line: qHTS for Antagonists of gsp, the Etiologic Mutation Responsible for Fibrous Dysplasia/McCune-Albright Syndrome: qHTS. Also: nearly all actives have a fitted effect of over 65% in size. Conditions: gsp-mutant cells, cAMP HTRF, 30 min; series mostly up to 76.9 µM. Put shortly: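 HTRF cAMP measurement after 30 min RT detection following 30 min, 37C compound treatment alongside […] (added as 300 uM solution) in G418-selected cells seeded at 2000/well and grown 16–24 h.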
In general terms: qHTS replaces the single test concentration by a dilution series.
Regarding `COC(=O)C1CC2=C(CC(C)(C)CC2=O)N(c2ccccc2)C1=O` (stereo unspecified), the Potency entry was “inactive”.

As to `Cc1ccc(NC(=O)Nc2nnc(-c3ccncc3)s2)cc1`, the Potency is 50.1 µM (active).

`CCN(CC)C(=O)c1sc(NC(=O)c2ccco2)c(C#N)c1C`: the Potency entry was “inactive”.

Consider `COc1ccc(/C=C/C(=O)c2ccc(NS(=O)(=O)c3ccc(C)cc3)cc2)cc1O`, for which the Potency entry was “inactive”.

Regarding `COc1ccc(N=C2C=CC(=O)O2)cc1`, the Potency result is “inactive”.

Regarding `COc1ccc2sc(-c3ccc(N(C)C)cc3)c(-c3ccc4cc[nH]c4c3)c2c1`, the Potency entry was “inactive”.

Turning to `O=C(Nc1ccc(NC(=O)c2ccc3c(c2)OCO3)cc1)c1cccc(Cl)c1`, the Potency result is “inactive”.

Turning to `O=C(Nc1nnc(S(=O)(=O)N2CCCCCC2)s1)c1cccc(Br)c1`, the Potency was 28.2 µM (active).

As for `Cc1nnc(NC(=O)c2ccc3nccnc3c2)s1`, the Potency result is “inactive”.

`O=C(NN=Cc1ccccc1O)NN=Cc1ccccc1O`: the Potency entry is “inactive”.

With `COC(=O)CC(CC(=O)OC)n1cccc1`, the Potency result was “inactive”.

Take `CC(=O)N1CCCc2cc(S(=O)(=O)N3CCCC(C(=O)NCc4ccc(Cl)cc4)C3)ccc21` (stereo unspecified): the Potency result was “inactive”.

Take `CC(Nc1ccc([N+](=O)[O-])cc1[N+](=O)[O-])c1ccccc1` (stereo unspecified): the Potency entry is “inactive”.

`COC(C[C@@H](O)C[C@@H](O)[C@H](C)OCc1ccccc1)OC`: the Potency entry was “inactive”.

As for `Cc1cc2ccccn2c1C(=O)c1cccc(S(=O)(=O)N2CCOCC2)c1`, the Potency is 31.6 µM (active).

Turning to `Cc1nn(-c2ccccc2)c(C)c1NC(=O)COC(=O)c1cc(Cl)ccc1O`, the Potency entry is “inactive”.

`N#CC1=C(N)Oc2cc(N)ccc2C1c1ccccc1` (stereo unspecified): the Potency result was “inactive”.

`CSc1ncccc1C(=O)Nc1nc2ccc(F)cc2s1`: the Potency was 39.8 µM (active).

Turning to `O=C(Nc1ccc2ccccc2c1)Nc1ccc2snnc2c1`, the Potency was 31.6 µM (active).

In the case of `Cc1cccc(N=Nc2c(C)[nH]n(-c3ccccc3)c2=O)c1`, the Potency entry was “inactive”.

As to `O=C(Nc1c[nH]c(=O)[nH]c1=O)OCc1ccccc1`, the Potency result was “inactive”.

`O=C(CNC(=O)c1cc(S(=O)(=O)N2CCOCC2)ccc1N1CCCC1)Nc1ccc(F)c(F)c1`: the Potency entry is “inactive”.

On to `COc1ccc(-c2nc(CCNC(=O)c3ccc(Br)o3)cs2)cc1`, for which the Potency was 44.7 µM (active).

`CCCCC(=O)NC(c1ccc(OC)c(OC)c1)c1ccc2cccnc2c1O` (stereo unspecified): the Potency result is “inactive”.

On to `NC(=O)c1ncn([C@@H]2O[C@H](CN=C3NS(=O)(=O)c4ccccc43)[C@@H](O)[C@H]2O)n1`, for which the Potency entry was “inactive”.

For `O=C(CCc1ccccc1)Nc1ncc([N+](=O)[O-])s1`, the Potency result is “inactive”.

For `CC(C)CN1CC(C)C(=O)N(c2ccccc2)C1=S` (stereo unspecified), the Potency result was “inactive”.

On to `COc1ccc(C(CNC(=O)c2cc(S(=O)(=O)Nc3cccc(C)c3)ccc2C)N2CCCC2)cc1` (stereo unspecified), for which the Potency entry was “inactive”.

Consider `Cc1ccc(C)c(N2CCN(C(=O)CCc3nc4ccccc4[nH]3)CC2)c1`, for which the Potency entry is “inactive”.

As for `Cc1ccc(S(=O)(=O)CC(=O)Nc2nnc(C)s2)cc1`, the Potency entry is “inactive”.

Consider `O=C1COc2c1ccc(O)c2O`, for which the Potency result is “inactive”.

In the case of `COC(=O)Cc1c(-c2[nH]c3ccccc3c2CC(=O)OC)[nH]c2ccccc12`, the Potency result is “inactive”.

As for `Cc1ccc(C2=Nc3c(ccc4ccccc34)C(c3ccncc3)=NN2)cc1`, the Potency was 31.6 µM (active).

With `Cn1nccc1CNC(=O)c1ccnn1C`, the Potency result was “inactive”.

Regarding `COc1cc(/C=C/CNC[C@H]2O[C@@H](n3cnc(C(N)=O)n3)[C@H](O)[C@@H]2O)ccc1O`, the Potency entry was “inactive”.

Consider `COc1ccc(/C=C2\SC(=O)N(CCC(=O)NCCCn3ccnc3)C2=O)cc1`, for which the Potency result is “inactive”.

With `O=C(O)c1ccc(S(=O)(=O)c2ccccc2)s1`, the Potency result is “inactive”.

Turning to `C(=N/Nc1cc(N2CCOCC2)nc(N2CCOCC2)n1)/c1ccccc1`, the Potency entry is “inactive”.

As for `CC(=O)Nc1ccc(C(=O)Nc2cc(S(=O)(=O)N3CCOCC3)ccc2N2CCOCC2)cc1`, the Potency result is “inactive”.

For the compound `Cc1ccc(C)c(OCCC(=O)Nc2cccc(S(=O)(=O)N3CCCC3)c2)c1`, the Potency result was “inactive”.

For the compound `COc1ccc(N(C)S(=O)(=O)c2ccc3c(c2)CC(C)N3C(=O)C2CC2)c(OC)c1` (stereo unspecified), the Potency is 31.6 µM (active).

As to `Nc1nonc1-n1nnc(C(=O)N/N=C/c2c[nH]c3ccccc23)c1-c1ccccc1`, the Potency was 31.6 µM (active).

`CC/C(=C\c1ccc(Cl)cc1)c1ccncc1`: the Potency result was “inactive”.

Take `CN(C(=O)c1cccc(NC(=O)Cc2ccc(NC(=O)C3CCN(C(=O)C4CCCCC4)CC3)cc2)c1)C1CCC1`: the Potency entry is “inactive”.

Take `O=C(Nc1ccccc1)c1ccc2c(c1)OCCCO2`: the Potency entry was “inactive”.

In the case of `Cc1ccc(C)c(N2CCN(C(=O)CCCCCn3c(=S)[nH]c4ccc(N5CCOCC5)cc4c3=O)CC2)c1`, the Potency was 28.2 µM (active).

Consider `CS(=O)(=O)N(CC(=O)Nc1ccc(Cl)c(Cl)c1)C1CCCCC1`, for which the Potency result was “inactive”.

For the compound `COc1ccc(/C=C2/CCCc3ccccc3C2=O)cc1`, the Potency entry was “inactive”.

In the case of `CN(C(=O)c1ccc(NC(=O)Cc2cccc(NC(=O)C3CCN(C(=O)c4ccccc4)CC3)c2)cc1)C1CC1`, the Potency entry is “inactive”.

`NC(=O)C1(Nc2ccccc2Cl)CCCC1`: the Potency entry is “inactive”.

`O=C1Nc2ccc(Br)cc2/C1=N/N=C/C1=C(N2CCOCC2)C(=C\c2ccccc2)/CC1`: the Potency result is “inactive”.

For the compound `Cc1sc2ncnc(N3CCC(C(=O)Nc4ccc(F)cc4Cl)CC3)c2c1C`, the Potency is 39.8 µM (active).

For the compound `Cc1cccc(NC(=O)c2nc(S(=O)(=O)Cc3ccccc3)ncc2Cl)c1`, the Potency result was “inactive”.

`O=C1CC(c2ccccc2)C(c2ccccc2)=NN1` (stereo unspecified): the Potency result was “inactive”.

As for `O=S(=O)(Nc1ccc2ccccc2c1)N1CCCCC1`, the Potency result is “inactive”.

As to `CCc1ccc(NC(=O)Nc2ccncc2)cc1`, the Potency result is “inactive”.

Consider `CN(CC(=O)O)S(=O)(=O)c1ccc2oc3ccccc3c2c1`, for which the Potency entry was “inactive”.

As to `COc1ccc(CNCCCn2cnc3c(OCc4ccccc4)ncnc32)cc1`, the Potency result was “inactive”.

Consider `CC(C)Cn1cnc2c(SCc3ccc(Cl)cc3)nc(N)nc21`, for which the Potency result is “inactive”.

In the case of `c1ccc(CNc2ncnc3[nH]ncc23)cc1`, the Potency result is “inactive”.

Take `CS(=O)(=O)c1ccc2nc(NC(=O)C3C4C=CC(C4)C3C(=O)O)sc2c1` (stereo unspecified): the Potency result was “inactive”.

For `Cc1cc(NC(=O)COc2ccccc2C#N)no1`, the Potency was 31.6 µM (active).

Take `COc1cc2c(cc1OC)C(Cc1cc(OC)c(OC)cc1[N+](=O)[O-])=NCC2`: the Potency entry is “inactive”.

As for `Cc1cccc(NC(=O)CSc2nnc(-c3ccco3)o2)c1`, the Potency entry is “inactive”.

Regarding `Cc1nc2c(C(=O)NCc3ccc4c(c3)OCO4)c[nH]n2c(=O)c1Cc1ccccc1F`, the Potency is 28.2 µM (active).

Turning to `COc1ccc(-c2sc3ccc(OC)cc3c2C#Cc2ccccn2)cc1`, the Potency is 28.2 µM (active).
